Screening data (PubChem BioAssay)
Methyltransferases: Primary Screen for Target Class Profiling of Small Molecule Inhibitors of Methyltransferases; AID 1745853, 2022; calls only at 40 µM; purified enzyme, MTase-Glo SAH luminescence; active compounds read low; 3.9% of 25,000 active; call rule not given here
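Each enzyme was reacted with SAM and its substrate, with compounds tested once at 40 uM; SAH formed was read by MTase-Glo luminescence.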
MTase-Glo counter: Counterscreen for Target Class Profiling of Small Molecule Inhibitors of Methyltransferases; MTase-Glo coupled enzymes, SAH conversion luminescence, no MTase; AID 1745851, 2022; 6% of 180 active; shares compounds with Methyltransferases; Potency, µM (highest dose often 57.3 µM), inactives show at the top dose activity change, negative = inhibition, actives largely listed as inhibitors; active means well fitted inhibition curve with a large enough effect; further: potency means the concentration at half of the fitted maximal effect
* hit, by the source's call; i = inactive; + = active, no number; ! = not confirmed by another sample; [ ] = another dose, or the depositor's remark. This is one part of a sample in which hits are shown more often than they occur. On the % scale 0 is the no-effect control and ±100 the full control effect.

SMILES	Methyltransferases	others
CC1CCN(S(=O)(=O)c2ccc3c(c2)oc(=O)n3CC(=O)N2CC(C)CC(C)C2)CC1 (configuration not stated)	i
COc1ccccc1CCNC(=O)c1cc2n(n1)CC(C)(C(=O)NC1CCCCCC1)N(C)C2=O (configuration not stated)	i
CCc1cccc(N2C(=O)c3c(C(=O)OC)ncn3CC2(C)C(=O)NC2CCCCC2)c1 (configuration not stated)	i
CC(C)NC(=O)NC1CC2(CCN(C(=O)Cc3ccc(O)cc3)CC2)c2ccccc21 (configuration not stated)	i
CC1(C(=O)NC2CCCCC2)Cn2c(ccc2-c2ccco2)C(=O)N1CCCN1CCCCC1 (configuration not stated)	i
O=C(NC1CCN(CC(F)(F)F)CC1)c1ccc(-c2cccc(F)c2)nc1	i
CCN(CCc1nc2ccc(C)cc2[nH]1)C(=O)c1ccccc1C1CCNC1 (configuration not stated)	+	MTase-Glo counter=1.6%
C=C1C(O)CC2C(C(=O)O)=COC(O[C@@H]3O[C@H](COC(=O)c4ccc(O)cc4)[C@@H](O)[C@H](O)[C@H]3O)C12 (some centres not stated)	i
Cc1ccc(CNC(=O)c2cc3n(n2)CC(C)(C(=O)NCc2ccccc2)N(C)C3=O)o1 (configuration not stated)	i
COc1cccc(CN2CCCC3(CNc4ccccc4[S+](=O)([O-])N3)C2)c1 (configuration not stated)	+	MTase-Glo counter=-4.8%
Cc1noc(C)c1-c1cc2c(cc(C)n2C)c(N2CCN(c3ccccn3)CC2)n1	i
O=C1COc2ccc(N3CCOCC3)nc2CN1Cc1ccc(F)cc1	i
CCCN1C(=O)c2cc(-c3ccc(OC)cc3)nn2CC1(C)C(=O)NC1CCCCC1 (configuration not stated)	i
O=C1OCC2(CCN(Cc3c[nH]c4ccccc34)C2)N1Cc1ccccc1 (configuration not stated)	i
COc1ccc(C(=O)NC[C@H]2Cn3ccnc3CO2)cc1	i
O=C(c1cc(-c2ccccc2)n[nH]1)N1CCc2c(nc(-c3ccccc3)[nH]c2=O)C1	+	MTase-Glo counter=3.9%
Cc1cnc(CCNC(=O)c2ccc(C#N)cc2)n1C1CC1	i
Cc1ccc(NC(=O)CSc2nnc3n(Cc4ccc(F)cc4)c(=O)c4ccccc4n23)c(C)c1	i
COc1ccc(-c2cnc3n[nH]c(-c4ccccc4C)c3n2)cn1	i
CN1CCC(N2CC[C@H](c3nc4ccc(C(F)(F)F)cc4[nH]3)C2)CC1	+	MTase-Glo counter=2.2%[85.7 µM]
COc1cccc(CNC(=O)c2c(C)noc2-c2ccccc2OC)c1	i
COc1cccc(CN2C(=O)c3cc4occc4n3CC2(C)C(=O)NC2CCCCCC2)c1OC (configuration not stated)	i
O=C(NCC1CC1)c1nc2c(o1)CCN(CCCc1ccccc1)CC2	i
c1ccc(-c2[nH]nc3ncc(-c4cn[nH]c4)nc23)cc1	+	MTase-Glo counter=24.8µM*
COc1ccc(S(=O)(=O)NCC2Cn3cccc3C(=O)N2Cc2ccccc2)cc1 (configuration not stated)	i
SMILES	Methyltransferases	others
O=C1COc2ccc(-c3cccc(O)c3)nc2CN1Cc1ccc(C(F)(F)F)cc1	+	MTase-Glo counter=1.9%[85.7 µM]
CCOc1cccc(CN2C[C@@H](Oc3ccccc3)C[C@@H]2C(=O)NC)c1	i
COc1ccc(C(=O)NCCc2ncc(C)n2C2CC2)cn1	i
O=C(NCc1cccc(F)c1)c1nc2c(o1)CCN(CC1CCCC1)CC2	+	MTase-Glo counter=-1.7%[85.7 µM]
COc1ccc(C(C)NC(=O)c2c(C)sc3ccn(C)c(=O)c23)cc1 (configuration not stated)	i
c1ccc(CC2=NOC3(CCN(Cc4c[nH]c5ccccc45)CC3)C2)cc1	i
Cc1cnc(CCNC(=O)Cc2ccncc2)n1CC1CC1	i
O=C(Nc1ccc2c(c1)OCCO2)N1CC(c2nc(CCOCC3CC3)no2)C1	i
COc1ccc(CNC(=O)C2(C)Cn3cnc(C(=O)NCc4cccc(F)c4)c3C(=O)N2C2CC2)cc1 (configuration not stated)	i
CCCn1c(=O)c2ccccc2n2c(=O)n(CC(=O)NCc3ccccc3)nc12	i
Cc1cc2[nH]c(=O)[nH]c2cc1S(=O)(=O)N1CCC(C)CC1	i
CCCn1c(=O)c2ccc(C(=O)NC3CCCCC3)cc2n2c(=O)n(CC(=O)Nc3ccc(C)cc3)nc12	i
CC1CC(C)CN(CCCN2C(=O)c3cc4sccc4n3CC2(C)C(=O)NC2CCCCCCC2)C1 (configuration not stated)	i
Cc1nn(-c2ccccc2)c2c1C(C)N(C1CCN([S+](=O)([O-])c3c(C)noc3C)C1)C2=O (configuration not stated)	i
COCCCNC(=O)c1cnc2n[nH]c(-c3ccccc3)c2n1	+	MTase-Glo counter=-2.8%[85.7 µM]
COc1ccccc1CNC(=O)C1(C)Cn2cnc(C(=O)NCc3cccnc3)c2C(=O)N1C1CC1 (configuration not stated)	i
CCNC(=O)N1C[C@@H](F)[C@@H](OCc2nc3ccc(F)cc3[nH]2)C1	i
COC(=O)c1cc2n(n1)CC(C)(C(=O)NC1CCCCC1)N(Cc1ccc(C)cc1)C2=O (configuration not stated)	i
Cc1cc(F)ccc1-c1[nH]nc2ncc(-c3ccnn3C)nc12	i
COc1cccc(-c2ccc([C@@H](Oc3cc(-c4ccc(C[C@H](N)C(=O)O)cc4)nc(N)n3)C(F)(F)F)cc2)c1	i
CCC(C(=O)N(C)Cc1ccc(OC)c2ncccc12)n1cccn1 (configuration not stated)	i
COc1cc(/C=C/C(=O)OC[C@H]2O[C@@H](OC3OC=C(C(=O)O)C4C(O)CC(C)(O)C34)[C@H](O)[C@@H](O)[C@@H]2O)cc(OC)c1O (some centres not stated)	+
CCCNC(=O)C1CCc2ncc(-c3ccc(OC)cc3)n2C1 (configuration not stated)	i
CC(=O)Nc1c2n(c3ccc(F)cc13)CC(C)(C(=O)NC1CCCC1)N(C1CCC(C)CC1)C2=O (configuration not stated)	i
